Hit rate of the full screen: of about 340,000 compounds, about 490 (0.14%) were called active. The sample as a whole holds a higher share of actives than the screen did. Unmarked numbers belong to inactive results. No stated cut-off is given here; in the data, active means inhibition above about 12%; inconclusive means no clear call, values can overlap the other calls; inactive means below about 7.3%.
Molecular target: Kelch-like ECH-associated protein 1 (Homo sapiens) (UniProt Q14145)
Experiment: disruptors of Keap1 binding to Nrf2 – biochemical, fluorescence polarization, single point, primary screen (AID 504523);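 further: human Keap1 Kelch domain with fluorescein labeled Nrf2 9mer peptide probe; 0% = neutral control wells and 100% = peptide positive control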
Conditions: Keap1 Kelch-Nrf2 peptide fluorescence polarization, 1536-well; at 9.4 µM; hits give high values

Kelch-like ECH-associated protein 1 (Homo sapiens), sequence (Q14145 whole entry, looked up, the tested form may be a part): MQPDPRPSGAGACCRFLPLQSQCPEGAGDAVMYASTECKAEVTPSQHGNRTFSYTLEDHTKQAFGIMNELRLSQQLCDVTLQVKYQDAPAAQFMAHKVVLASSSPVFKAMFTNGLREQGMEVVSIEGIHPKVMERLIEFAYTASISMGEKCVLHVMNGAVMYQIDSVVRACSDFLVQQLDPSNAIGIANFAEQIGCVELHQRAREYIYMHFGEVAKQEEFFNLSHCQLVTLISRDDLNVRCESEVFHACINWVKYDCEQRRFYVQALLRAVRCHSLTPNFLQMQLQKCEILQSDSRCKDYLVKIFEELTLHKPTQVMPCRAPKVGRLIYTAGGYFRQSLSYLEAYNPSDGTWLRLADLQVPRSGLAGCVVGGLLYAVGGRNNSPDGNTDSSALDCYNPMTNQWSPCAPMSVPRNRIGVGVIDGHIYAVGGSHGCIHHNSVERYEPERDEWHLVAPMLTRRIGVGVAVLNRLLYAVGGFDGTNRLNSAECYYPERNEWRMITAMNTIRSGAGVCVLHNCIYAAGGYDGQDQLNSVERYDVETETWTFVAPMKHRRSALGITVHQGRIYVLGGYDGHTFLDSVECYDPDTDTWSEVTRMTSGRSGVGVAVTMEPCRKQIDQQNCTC

| SMILES | inhibition |
| --- | --- |
| CC(=O)c1cc(C#N)c(SCC(=O)Nc2nccs2)nc1C | -4.52% |
| CCC1CCC2(CC1)NC(=O)N(CC(=O)Nc1ccc(OC)cc1)C2=O (centres undefined) | -5.89% |
| OC1CSc2nc3ccccc3n2C1 (centres undefined) | 1.42% |
| Cc1cc(C(=O)NCCc2ccc(Cl)cc2)n(-c2ccccc2)n1 | -8.41% |
| CCOC(=O)c1nn(-c2cccc(C)c2)cc1C(=O)c1ccccc1 | 3.24% |
| COc1cc(OC)cc(C(=O)NCCCn2ccnc2)c1 | -6.37% |
| COCCOC(=O)c1sc(=S)n(CCOC)c1N | -0.978% |
| CN1C(=O)c2cccc3c(N)ccc(c23)C1=O | 16.4% (active) |
| Oc1ccc2ccc3cccc[n+]3c2c1 | 128% (active) |
| Cc1ccccc1CNC(=O)CCC(=O)N1Cc2ccccc2Oc2ncccc21 | 0.575% |
| COc1cccc(CN2CCNC(=O)C2CC(=O)N(C)CCc2ccccn2)c1 (centres undefined) | -0.18% |
| CCCN(CC(=O)Nc1ccccc1OC)C(=O)CCC(=O)c1ccc(F)cc1 | -3.76% |
| Cc1nc2ccccn2c1C(=O)NN=C1CCN(C)CC1 | -3.6% |
| Cc1onc(-c2ccc(Cl)cc2)c1-c1ccnn1S(=O)(=O)c1ccc(Cl)cc1 | -1.71% |
| Cc1cc(C)nc(N2C(=O)CC(Cc3ccccc3)C2=O)n1 (centres undefined) | 2.94% |
| O=C(O)CC(Cn1cnnn1)c1ccccc1 (centres undefined) | 20.2% (active) |
| CCOC(=O)N1CCN(C(=O)COC(=O)c2cccc(S(C)(=O)=O)c2)CC1 | 1.11% |
| Cc1ccc(OC(=O)c2cncc(Br)c2)c(C)c1 | 5.58% |
| CCOc1ccc(S(=O)(=O)N2CCC(C(=O)OCc3ccc(OC)cc3)CC2)cc1 | -2.62% |
| CCCc1nnc(NC(=O)CCC(=O)NC2CC2)s1 | -3.82% |

| SMILES | inhibition |
| --- | --- |
| O=C1CCCCC1Sc1ccc(Cl)cc1[N+](=O)[O-] (centres undefined) | 1.45% |
| CC(C)(O)C#Cc1ncc(C(F)(F)F)cc1Cl | 2.69% |
| COc1ccc(NC(=O)CN(C)C(=O)c2n[nH]c3ccccc23)cc1 | 0.904% |
| CC1(C)CC(=O)C(N=Nc2ccc(S(=O)(=O)N3CCCCCC3)cc2)=C(O)C1 | 5.03% |
| C=C(C)C1CC=C(C)/C(=N\NC(=O)CNc2ccccc2OC)C1 (centres undefined) | 0.164% |
| N#CCc1c[nH]c2ccc([N+](=O)[O-])cc12 | 0.344% |
| CCOC(=O)C1(Cc2ccccc2C)CCCN(S(C)(=O)=O)C1 (centres undefined) | -4.08% |
| Clc1ccc2c(c1)C1=C(C(c3ccncc3)O2)C(c2ccc(Br)cc2)n2ncnc2N1 (centres undefined) | -2.67% |
| COc1ccc(S(=O)(=O)Nc2ccccc2C(=O)N2CCCC2)cc1C | -0.35% |
| CC(C)=N/N=C1/NC(=O)C(Cc2ccccc2)S1 (centres undefined) | -5.03% |
| Cc1cccc(NS(=O)(=O)c2ccc(C)c(C(=O)NCC(c3ccccc3)N(C)C)c2)c1 (centres undefined) | 46.2% (active) |
| O=C(C[n+]1cc(Br)cc2ccccc21)c1ccc(F)cc1 | -7.79% |
| CCN1/C(=C\c2ccc3ccccc3[n+]2CC)Sc2cc(C)ccc21 | 15.5% (active) |
| COC(C[C@H](O)CC(=O)COCc1ccccc1)OC | -0.107% |
| COC(=O)Cc1c(-c2[nH]c3ccccc3c2CC(=O)OC)[nH]c2ccccc12 | -0.936% |
| CCOC(=O)CC(NC(=O)C1c2ccccc2Oc2ccccc21)c1ccc(C)cc1 (centres undefined) | -0.485% |
| CCCCNC(=O)C1CCCN(S(=O)(=O)c2ccc(S(=O)(=O)NCC(C)C)cc2)C1 (centres undefined) | -0.397% |
| CCOc1cc(CNCc2ccccn2)ccc1OCC(=O)NC(C)(C)C | -3.19% |
| CCSc1nc(C)c(CCOc2cccc(C)c2)c(=O)[nH]1 | 1.88% |
| CCCc1cc(-c2n[nH]c(=S)n2Cc2ccccc2)cs1 | -5.54% |

| SMILES | inhibition |
| --- | --- |
| O=C(CCNc1n[nH]c(=O)[nH]c1=O)N/N=C\c1ccc(Br)cc1 | -2.4% |
| O=C(Nc1cccc2c1N(C(=O)c1ccco1)CCC2)c1ccco1 | 0.867% |
| COCCN(C(=O)C(C)N1C(=O)c2ccccc2C1=O)c1c(N)n(CC(C)C)c(=O)[nH]c1=O (centres undefined) | -8.05% |
| O=C1CC(C(F)(F)C(F)(F)C(F)(F)C(F)(F)F)=Nc2ccccc2N1 | -1.59% |
| COC(=O)/C=C\C(=O)Nc1cccc([N+](=O)[O-])c1 | 8.41% |
| O=C(NNc1c2ccccc2nc2ccccc12)c1cc2ccccc2cc1O | -0.162% |
| Cc1ccc(Nc2cc(C)nc3c(C)ccc([N+](=O)[O-])c23)cc1 | -0.384% |
| CC(C)C(NS(=O)(=O)c1cccs1)C(=O)Nc1nc(C(C)(C)C)cs1 (centres undefined) | 1.11% |
| Nc1ccc2nc3c(=O)[nH]c(=S)[nH]c3nc2c1 | 39% (active) |
| O=C(C1=C[C@H](c2coc3ccccc3c2=O)C[C@H](OCc2ccc(CO)cc2)O1)N1CCN(Cc2ccccc2)CC1 | -4.23% |
| Cc1cccc(N=Nc2c(O)[nH]c3ccc(F)cc23)c1 | 0.392% |
| CC1(C)C(C=C(Cl)Cl)C1C(=O)NC(O)C(=O)c1ccccc1 (centres undefined) | 1.65% |
| Oc1cccc(CCc2ccccn2)c1 | 1.31% |
| CC1=NNC(=O)C1CC(=O)N/N=C/c1ccncc1 (centres undefined) | 2.78% |
| CC1Cc2cc(/C(O)=C3\C(=O)C(=O)N(Cc4cccnc4)C3c3ccccc3F)ccc2O1 (centres undefined) | -1.04% |
| COc1ccc(C2NC(=O)C(=O)/C2=C(\O)c2ccc(Cl)cc2)cc1OC (centres undefined) | -0.168% |
| COc1ccc(OC)c2[nH]c(=O)c(CCNC(=O)C(=O)c3c[nH]c4ccccc34)cc12 | -5.41% |
| O=C(C1=C(O)C(=O)N(CCOCCO)C1c1ccccn1)c1cccs1 (centres undefined) | 5.97% |
| Cc1ccnc(NC(=O)C2CCN(S(=O)(=O)c3c(C)c(C)cc(C)c3C)CC2)c1 | -1.09% |

Source: PubChem BioAssay AID504523 (Broad Institute, 2011)
